Measurements published in PubChem BioAssay (NCATS).
Several values for one entry are separate records, joined by “and”; a condition that tells them apart may be missing. Equal entries are not always repeated. Inconclusive results are not listed. Activity calls are given as the source filed them. Unless noted, the call rests on the fitted dose curve; in most records, active means well fitted curve in the direction sought with a large enough effect; inconclusive means small, poorly fitted or top-dose-only effect, or another doubt; inactive means no such curve, though single readings can be large; an effect the other way counts as inactive or inconclusive.

Columns and labels:
[1] = Cellular Toxicity (caspase-3) SHSY5Y (AID 657)
Summary of the method: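 Cells plated and incubated 5 h at 37 °C, dosed over a concentration range, incubated 16 h, then given Caspase-Glo 3/7 reagent for 1 h at room temperature before luminescence reading. Staurosporine (10 uM) defined full stimulation.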

[2] = Cellular Toxicity (caspase-3) BJ (AID 658)
Summary of the method: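 Readout: Caspase-Glo 3/7 luminescence increase in BJ cells after 16 hr treatment at 37 °C. Staurosporine and tamoxifen served as positive controls; AC50 values came from Hill modelling of data normalized to DMSO and 10 uM staurosporine.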

[3] = Cellular Toxicity (caspase-3) MRC-5 (AID 659)
Summary of the method: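 Concentration-dependent caspase 3/7 activation is measured in human normal lung fibroblasts (MRC-5) following 16-hour treatment. AC50 values come from standard Hill-equation modeling of luminescence normalized to DMSO and 10 uM staurosporine.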

[4] = Cellular Toxicity (caspase-3) Mesangial (AID 660);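 further: combined caspase 3 and 7 activity read by Caspase-Glo luminescence; cells exposed to compound for 16 h before the caspase read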
Summary of the method: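 Concentration-response qHTS: compound-induced rise in caspase 3/7 luminescence in human mesangial cells after 16 h, normalized to DMSO and 100 uM tamoxifen controls.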

[5] = Cellular Toxicity (caspase-3) SK-N-SH (AID 661)
Summary of the method: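 Caspase 3/7 activation is measured as a luminescence increase from aminoluciferin released by substrate cleavage in SK-N-SH cells after 16 hr compound treatment; values are AC50 from concentration-response curves.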

[6] = Cellular Toxicity (caspase-3) H-4-II-E (AID 663);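 further: 0% = DMSO basal and 100% = 100 µM tamoxifen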
Summary of the method: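 Apoptosis induction is scored as increased luminescence from caspase 3/7 substrate cleavage in rat hepatoma H-4-II-E cells exposed to compound for 16 hr. Activity is scaled between DMSO and 100 uM tamoxifen.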

[7] = Cellular Toxicity (caspase-3) N2a (AID 665); details: N2a cells, luminescence, normalized: DMSO 0%, 10 µM staurosporine 100%; at 92.2 µM (top of the series);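 further: compound exposure lasted 16 h at 37 °C before readout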
Summary of the method: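 Plated mouse neuroblastoma N2a cells received titrated compounds for 16 h in complete medium. Caspase activity was then detected with a peptide-aminoluciferin luminescent reagent.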

[8] = MultiTox-Fluor Cytotoxicity Assay - LYMP1-001 - Dead Cells (AID 946)
Summary of the method: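 Seed 2500 LYMP1-001 cells/well, incubate 5 hr at 37 C; add compound, 16 hr at 37 C; add MultiTox-Fluor reagent, 60 min RT; read dead-cell fluorescence Ex/Em=485/520. Normalize to DMSO and 15 uM tetraoctylammonium bromide.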

[9] = Cell Viability - LYMP1-002 - Assay at 16 hr (AID 948);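 further: 0% = DMSO alone and full effect = 92 µM tetraoctylammonium bromide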
Summary of the method: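 Acute cytotoxicity is scored as a concentration-dependent fall in intracellular ATP in a human lymphoblastoid line (LYMP1-002) after 16 hr compound exposure at 37 C, measured by luciferase luminescence.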

[10] = MultiTox-Fluor Cytotoxicity Assay - LYMP1-003 - Dead Cells (AID 961); further: nearly all actives have a fitted effect of over 70% in size
Summary of the method: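 LYMP1-003 lymphoblastoid, 2500 cells/well, 5 hr settle then 16 hr cpd at 37 C; MultiTox-Fluor reagent 60 min RT; Ex/Em 485/520 dead-cell signal; norm. DMSO = 0%, 15 uM tetraoctylammonium bromide = 100%; Hill AC50.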

[11] = Cell Viability - LYMP1-003 - Assay at 24 hr (AID 963);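 further: plate controls were DMSO only for no effect and tetraoctylammonium bromide positive control for full effect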
Summary of the method: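 Acute toxicity in LYMP1-003 lymphoblastoid cells: 24 hr compound treatment at 37 C, ATP measured with CellTiter-Glo after 30 min at room temperature. AC50 derived by fitting the Hill equation to qHTS titrations.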

[12] = Cell Viability - LYMP2-003 (AID 965);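 further: cells exposed to compounds for 24 h before reading; nearly all actives have a fitted effect of over 50% in size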; further: potency means the concentration at half of the fitted maximal effect
Summary of the method: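 Acute cytotoxicity is scored as a concentration-dependent drop in intracellular ATP, measured by luciferase luminescence in human lymphoblastoid cells treated for 24 hours at 37 C. AC50 values derive from Hill-equation modelling.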

[13] = Cell Viability - LYMP2-015 (AID 971);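 further: cells exposed to compound for 24 h; nearly all actives have a fitted effect of over 55% in size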; further: potency means the concentration at half of the fitted maximal effect
Summary of the method: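 Acute toxicity was scored as a concentration-dependent drop in intracellular ATP in lymphoblastoid cells after 24 hr compound exposure in complete medium. Detection used CellTiter-Glo luciferase luminescence.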

[14] = Cell Viability - LYMP2-025 (AID 976);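 further: cells exposed to compound for 24 h at 37 °C; plate controls were DMSO only for no effect and tetraoctylammonium bromide control for full effect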
Summary of the method: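 In qHTS format, LYMP2-025 lymphoblastoid cells in complete culture medium received compound for 24 hr; ATP-based CellTiter-Glo signal gave viability, with AC50 derived by Hill equation.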

[15] = Cell Viability - LYMP2-006 (AID 978);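 further: cells exposed to compound for 24 hours; on the % scale 0 is the no-effect control and ±100 the full control effect; nearly all actives have a fitted effect of over 60% in size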
Summary of the method: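 Concentration-dependent loss of intracellular ATP in a human lymphoblastoid line after 24 hr treatment at 37 C was measured by CellTiter-Glo luminescence, with AC50 values obtained from standard Hill-equation modelling.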

[16] = Cell Viability - LYMP2-007 (AID 979);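 further: cells exposed to compound for 24 h before reading; nearly all actives have a fitted effect of over 60% in size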; further: potency means the concentration at half of the fitted maximal effect
Summary of the method: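 Acute toxicity is scored as a concentration-dependent fall in intracellular ATP in human lymphoblastoid cells treated 24 hr at 37 C, measured by luciferase luminescence; Hill-equation modelling yields AC50.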

[17] = Cell Viability - LYMP2-008 (AID 980); further: nearly all actives have a fitted effect of over 60% in size; further: potency means the concentration at half of the fitted maximal effect
Summary of the method: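 Acute cytotoxicity is scored as concentration-dependent loss of cellular ATP in a human lymphoblastoid line after 24 hr treatment at 37 C. ATP is quantified by luciferase luminescence.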

[18] = Cell Viability - LYMP2-014 (AID 983);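 further: cells exposed to compound for 24 h at 37 °C; plate controls were DMSO only for no effect and 92 µM tetraoctylammonium bromide for full effect; nearly all actives have a fitted effect of over 50% in size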
Summary of the method: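 Decrease in intracellular ATP after 24 hr treatment at 37 C, measured by luciferase luminescence, indicated cytotoxicity. Concentration-response data were fitted with the standard Hill equation to give AC50.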

[19] = Cell Viability - LYMP1-002 - Assay at 24 hr (AID 993); further: on the % scale 0 is the no-effect control and ±100 the full control effect
Summary of the method: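 qHTS, LYMP1-002 lymphoblastoid, 24 h cpd, 37 C, CellTiter-Glo ATP luminescence; AC50 via Hill eq.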

[20] = qHTS assay for small molecule agonists of the antioxidant response element (ARE) signaling pathway measured by Nrf2-dependant transcriptional activity (AID 720636; active means well fitted curve in the direction sought with a large enough effect in the repeat runs; an effect the other way counts as inactive or inconclusive;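 further: HepG2 cells with an ARE-driven luciferase reporter; % of control where 0% means no effect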)
Summary of the method: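 We exposed ARE-luc HepG2 cells, seeded in assay medium with 1% dialyzed FBS and allowed 6 hr to adhere, to test compounds overnight (16 hr, 37 C) before measuring luciferase with ONE-Glo.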

ClC(Cl)=C(Cl)C(Cl)=C(Cl)Cl
inactive: outcome [1] | outcome [2] | outcome [3] | outcome [4] | outcome [5] | outcome [6] | caspase-3 activation [7] -2.34% | Potency [8] | Potency [9] | Potency [10] | Potency [11] | Potency [12] | Potency [13] | Potency [14] | Potency [15] | Potency [16] | Potency [17] | Potency [18] | Potency [19] | outcome [20]

c1ccc(OP(Oc2ccccc2)Oc2ccccc2)cc1
inactive: outcome [1] | outcome [2] | outcome [3] | outcome [4] | outcome [5] | outcome [6] | caspase-3 activation [7] 0.755% | Potency [8] | Potency [9] | Potency [10] | Potency [11] | Potency [12] | Potency [13] | Potency [14] | Potency [15] | Potency [16] | Potency [17] | Potency [18] | Potency [19] | outcome [20]

CC(C)(OO)c1ccccc1
inactive: outcome [1] | outcome [2] | outcome [3] | outcome [4] | outcome [5] | outcome [6] | caspase-3 activation [7] -2.62% | Potency [8] | Potency [9] | Potency [10] | Potency [11] | Potency [14] | Potency [15] | Potency [18] | Potency [19] | outcome [20]
active: Potency [12] 50.1 µM | Potency [13] 39.8 µM | Potency [16] 31.6 µM | Potency [17] 39.8 µM

CCOP(=S)(OCC)Oc1ccc([N+](=O)[O-])cc1
inactive: outcome [1] | outcome [2] | outcome [3] | outcome [4] | outcome [5] | outcome [6] | caspase-3 activation [7] -4.19% and -4.51% | Potency [8] | Potency [9] | Potency [10] | Potency [11] | Potency [12] | Potency [13] | Potency [14] | Potency [15] | Potency [16] | Potency [17] | Potency [18] | Potency [19] | outcome [20]

NC(=S)Nc1ccccc1
inactive: outcome [1] | outcome [2] | outcome [3] | outcome [4] | outcome [5] | outcome [6] | caspase-3 activation [7] -3.2% and -1.82% | Potency [8] | Potency [9] | Potency [10] | Potency [11] | Potency [12] | Potency [13] | Potency [14] | Potency [15] | Potency [16] | Potency [17] | Potency [18] | Potency [19] | outcome [20]

[O-][Br+2]([O-])O
inactive: outcome [1] | outcome [2] | outcome [3] | outcome [4] | outcome [5] | outcome [6] | caspase-3 activation [7] -9.36% and -10.4% | Potency [8] | Potency [9] | Potency [10] | Potency [11] | Potency [12] | Potency [13] | Potency [14] | Potency [15] | Potency [16] | Potency [17] | Potency [18] | Potency [19] | outcome [20]

C=CC(N)=O
inactive: outcome [1] | outcome [2] | outcome [3] | outcome [4] | outcome [5] | outcome [6] | caspase-3 activation [7] -0.525% and -0.998% | Potency [8] | Potency [9] | Potency [10] | Potency [11] | Potency [12] | Potency [13] | Potency [14] | Potency [15] | Potency [16] | Potency [17] | Potency [18] | Potency [19] | outcome [20]

Brc1ccc(Oc2cc(Br)c(Br)cc2Br)c(Br)c1
inactive: outcome [1] | outcome [2] | outcome [3] | outcome [4] | outcome [5] | outcome [6] | caspase-3 activation [7] 12.3% and 4.39% | Potency [8] | Potency [9] | Potency [10] | Potency [11] | Potency [12] | Potency [13] | Potency [14] | Potency [15] | Potency [16] | Potency [17] | Potency [18] | Potency [19] | outcome [20]

Cc1ccc(O)c(C)c1
inactive: outcome [1] | outcome [2] | outcome [3] | outcome [4] | outcome [5] | outcome [6] | caspase-3 activation [7] 3.54% | Potency [8] | Potency [9] | Potency [10] | Potency [11] | Potency [12] | Potency [13] | Potency [14] | Potency [15] | Potency [16] | Potency [17] | Potency [18] | Potency [19] | outcome [20]

CC(O)CCl (stereo not given)
inactive: outcome [1] | outcome [2] | outcome [3] | outcome [4] | outcome [5] | outcome [6] | caspase-3 activation [7] 3.17% | Potency [8] | Potency [9] | Potency [10] | Potency [11] | Potency [12] | Potency [13] | Potency [14] | Potency [15] | Potency [16] | Potency [17] | Potency [18] | Potency [19] | outcome [20]

Clc1cccc(C(Cl)(Cl)Cl)n1
inactive: outcome [1] | outcome [2] | outcome [3] | outcome [4] | outcome [5] | outcome [6] | caspase-3 activation [7] -0.536% | Potency [8] | Potency [9] | Potency [10] | Potency [11] | Potency [12] | Potency [13] | Potency [14] | Potency [15] | Potency [16] | Potency [17] | Potency [18] | Potency [19] | outcome [20]

C[N+](C)(C)Cc1ccccc1
inactive: outcome [1] | outcome [2] | outcome [3] | outcome [4] | outcome [5] | outcome [6] | caspase-3 activation [7] -0.692% | Potency [8] | Potency [9] | Potency [10] | Potency [11] | Potency [12] | Potency [13] | Potency [14] | Potency [15] | Potency [16] | Potency [17] | Potency [18] | Potency [19] | outcome [20]

C=CC(C)=O
inactive: outcome [1] | outcome [2] | outcome [3] | outcome [4] | outcome [5] | outcome [6] | caspase-3 activation [7] 0.266% | Potency [8] | Potency [9] | Potency [10] | Potency [11] | Potency [12] | Potency [13] | Potency [14] | Potency [15] | Potency [16] | Potency [17] | Potency [18] | Potency [19] | outcome [20]
